# Measured values from PubChem BioAssay.
# Where “and” joins values, the source holds several entries; their conditions need not be identical. Equal entries are not always repeated. Results filed as inconclusive are left out. A structure can be active in one record and inactive in another. Calls of active or inactive are those of the source. Unless noted, no stated cut-off is given here; in the data, active means inhibition above about 80%; inactive means the rest.
# Experiments:
# [1] = differential killing of epithelial or mesenchymal cells, primary screen, imaging, PC-3E GFP, TEM4-18 mCherry, co-culture (AID 1345086;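 active means compounds killing one labelled cell type while sparing the other, by normalised counts and ratio limits, not self-fluorescent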;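 on all read-outs here: cells exposed to compound for 72 h before imaging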;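 on red/green cell ratio (normalised): normalised mesenchymal count divided by normalised epithelial count so high means epithelial killing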); conditions: imaging cell counts, at 1 µM; for red/green cell ratio (normalised): actives lie on both sides, counts scaled to control wells, 1 = unselective
# [2] = growth inhibition of DIPG glioma cells, dose response, cell-based, SU-DIPG-XVII, MIPE5.0, CellTiter-Glo, qHTS (AID 1347060; cut-off not given, nearly all actives have AC50 up to about 26 µM;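 on AC50: cells exposed to compound for 48 hours before viability readout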); conditions: SU-DIPG-XVII viability, CellTiter-Glo ATP luminescence
# [3] = growth inhibition of DIPG glioma cells, dose response, cell-based, JHH-DIPG-1, MIPE4.0, CellTiter-Glo, qHTS (AID 1347062; cut-off not given, nearly all actives have AC50 up to about 27 µM;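 on AC50: cells exposed to compound for two days before readout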); conditions: JHH-DIPG-1 viability, CellTiter-Glo ATP luminescence
# [4] = growth inhibition of DIPG glioma cells, dose response, cell-based, SU-DIPG-IV, MIPE4.0, CellTiter-Glo, qHTS (AID 1347063; cut-off not given, nearly all actives have AC50 up to about 30 µM;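 further: compound exposure lasted 48 hours before the viability readout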); conditions: SU-DIPG-IV viability, CellTiter-Glo ATP luminescence
# [5] = growth inhibition of DIPG glioma cells, dose response, cell-based, SU-DIPG-XIII, MIPE5.0, CellTiter-Glo, qHTS (AID 1347064; cut-off not given, nearly all actives have AC50 up to about 23 µM;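 on AC50: cells exposed to compound for 48 hours before the viability read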); conditions: SU-DIPG-XIII viability, CellTiter-Glo ATP luminescence
# [6] = viability loss in pontine glioma line – cell-based, SU-DIPG-XXV, MIPE5.0, CellTiter-Glo, qHTS, dose response (AID 1347065; cut-off not given, nearly all actives have AC50 up to about 26 µM;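 further: cells exposed to compound for 48 hours before ATP readout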); conditions: CellTiter-Glo ATP luminescence
# [7] = SU-DIPG-VI glioma cell viability, MIPE4.0 library, CellTiter-Glo luminescence, qHTS (AID 1347066; cut-off not given, nearly all actives have AC50 up to about 30 µM;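 further: cells exposed to compound for 48 hours before readout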); conditions: CellTiter-Glo ATP luminescence
# [8] = SU-DIPG-XXV glioma cell viability, MIPE5.0 library, qHTS (AID 1347068; cut-off not given, nearly all actives have IC50 up to about 30 µM)
# [9] = inhibitors of Cryptococcus chitosan production, flow cytometry, Cibacron Brilliant Red staining (AID 1347148; call rule not given here;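 further: compound exposure lasted three days at 37 degrees C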); conditions: Cryptococcus neoformans chitosan, stronger effect = lower value; at 10 µM unless noted
# [10] = molecular target: Mitogen-activated protein kinase 7 (Homo sapiens) (UniProt Q13164); assay: ERK5 transactivation activators in reporter cells, primary screen, cell-based, HTS (AID 1508626;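 active means luciferase signal above three times the same-plate solvent-only control wells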;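 further: luciferase driven by Gal4-ERK5 fusion binding five Gal4 sites before minimal TATA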); conditions: HeLa Gal4-ERK5 transactivation, 18 h, at 5 µM, stronger effect = higher value
# [11] = LFS_MB_P medulloblastoma growth inhibition, cell-based, chromothripsis tumors, cisplatin or BGB combos (AID 1671449); conditions: LFS_MB_P medulloblastoma cells;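 further: cells exposed for 96 hours; 0% = vehicle DMSO and 100% = killing by high DMSO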
# [12] = HDN33 neuroblastoma growth inhibition, cell-based, chromothripsis tumors, cisplatin or BGB combos (AID 1671450); conditions: HDN33 neuroblastoma cells, stronger effect = higher value;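 further: cells exposed to compound for four days; 0% = vehicle DMSO and 100% = cell killing by high DMSO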
# [13] = ICB984 medulloblastoma cell growth inhibition, synergistic combos for chromothripsis tumors, cisplatin or BGB combos (AID 1671451; call rule not given here;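 further: cells exposed for 96 hours before readout; 0% = vehicle DMSO and 100% = killing by high DMSO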); conditions: ICB984 medulloblastoma cells, drug combinations, stronger effect = higher value
# [14] = LFS_MB_1R medulloblastoma cell growth inhibition, synergistic combos for chromothripsis tumors, cisplatin or BGB combos (AID 1671452); conditions: LFS_MB_1R medulloblastoma cells, stronger effect = higher value;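 further: cells exposed for 96 hours before readout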
# [15] = HTB85 osteosarcoma cell growth inhibition, synergistic combos for chromothripsis tumors, BGB or cisplatin IC20 combos (AID 1671453); conditions: HTB85 osteosarcoma cells, drug combinations, stronger effect = higher value;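 further: cells exposed for 96 hours before readout; 0% = vehicle DMSO and 100% = high DMSO killing control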
# [16] = CRL2098 osteosarcoma cell growth inhibition, synergistic combos for chromothripsis tumors, BGB or cisplatin IC20 combos (AID 1671454); conditions: CRL2098 osteosarcoma cells, drug combinations, stronger effect = higher value;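 further: cells exposed for 96 h before readout; 0% = vehicle DMSO and 100% = killing by high DMSO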
# [17] = HD-MB03 medulloblastoma cell growth inhibition, synergistic combos for chromothripsis tumors, BGB or cisplatin IC20 combos (AID 1671455; in the data active means inhibition above about 83%;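 further: 0% = vehicle DMSO and 100% = high DMSO as cytotoxic control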); conditions: HD-MB03 medulloblastoma cells, stronger effect = higher value
# [18] = UWB1.289 ovarian carcinoma cell growth inhibition, synergistic combos for chromothripsis tumors, BGB or cisplatin combos (AID 1671456); conditions: UWB1.289 ovarian carcinoma cells, stronger effect = higher value;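 further: cells exposed to compound for four days; 0% = vehicle DMSO and 100% = killing by high DMSO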
# [19] = LFS_MB_2R medulloblastoma cell growth inhibition, synergistic combos for chromothripsis tumors, cisplatin combos (AID 1671457); conditions: LFS_MB_2R medulloblastoma cells, stronger effect = higher value;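 further: cells exposed to compound for four days before readout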
# [20] = MDA-MB-436 breast carcinoma cell growth inhibition, synergistic combos for chromothripsis tumors, BGB or cisplatin combos (AID 1671458; call rule not given here;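 further: cells exposed for 96 hours; 0% = vehicle DMSO and 100% = killing by high DMSO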); conditions: MDA-MB-436 breast carcinoma growth inhibition, drug combinations, stronger effect = higher value
# [21] = UWB1.289_BRCA1 ovarian cancer growth, cell-based, BGB or cisplatin combinations (AID 1671459); conditions: UWB1.289 BRCA1 ovarian carcinoma, drug combinations, stronger effect = higher value
# [22] = human astrocyte viability loss, single and combined drugs, cytotoxicity control for chromothriptic childhood tumor combination screen, cell-based, BGB or cisplatin IC20 combos (AID 1671460); conditions: Human astrocytes, drug combinations, stronger effect = higher value;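 further: cells exposed to compounds for 96 hours before viability readout; 0% = vehicle and 100% = killing control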
# [23] = growth inhibition of BT084 medulloblastoma cells, cell-based, ICGC_MB145, cisplatin and BGB IC40 combos (AID 1671461); conditions: drug combinations, stronger effect = higher value;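 further: cells exposed to drugs for 96 hours; 0% = vehicle DMSO and 100% = high DMSO full killing control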
# [24] = growth inhibition of RCMB18 medulloblastoma cells, cell-based, cisplatin and BGB IC40 combos (AID 1671462); conditions: stronger effect = higher value;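 further: cells exposed to compound for four days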
# [25] = growth inhibition of CRL1545 osteosarcoma cells, cell-based, cisplatin and BGB IC20 combos (AID 1671464); conditions: stronger effect = higher value;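 further: cells exposed to compound for 96 hours before readout; 0% = vehicle DMSO and 100% = high DMSO killing control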
# [26] = measured here: epithelial PC-3E GFP cell survival
# [27] = measured here: mesenchymal TEM4-18 mCherry cell survival
# [28] = measured here: combination with BGB IC40, at 0.05 µM
# [29] = measured here: with BGB IC20 combination, at 0.5 µM
# [30] = measured here: with cisplatin IC20 combination, at 0.5 µM
# [31] = measured here: combination with cisplatin, at 0.5 µM
# [32] = measured here: combination with cisplatin, at 5 µM
# Chain of Mitogen-activated protein kinase 7 (Homo sapiens) (Q13164 whole entry, looked up, the tested form may be a part): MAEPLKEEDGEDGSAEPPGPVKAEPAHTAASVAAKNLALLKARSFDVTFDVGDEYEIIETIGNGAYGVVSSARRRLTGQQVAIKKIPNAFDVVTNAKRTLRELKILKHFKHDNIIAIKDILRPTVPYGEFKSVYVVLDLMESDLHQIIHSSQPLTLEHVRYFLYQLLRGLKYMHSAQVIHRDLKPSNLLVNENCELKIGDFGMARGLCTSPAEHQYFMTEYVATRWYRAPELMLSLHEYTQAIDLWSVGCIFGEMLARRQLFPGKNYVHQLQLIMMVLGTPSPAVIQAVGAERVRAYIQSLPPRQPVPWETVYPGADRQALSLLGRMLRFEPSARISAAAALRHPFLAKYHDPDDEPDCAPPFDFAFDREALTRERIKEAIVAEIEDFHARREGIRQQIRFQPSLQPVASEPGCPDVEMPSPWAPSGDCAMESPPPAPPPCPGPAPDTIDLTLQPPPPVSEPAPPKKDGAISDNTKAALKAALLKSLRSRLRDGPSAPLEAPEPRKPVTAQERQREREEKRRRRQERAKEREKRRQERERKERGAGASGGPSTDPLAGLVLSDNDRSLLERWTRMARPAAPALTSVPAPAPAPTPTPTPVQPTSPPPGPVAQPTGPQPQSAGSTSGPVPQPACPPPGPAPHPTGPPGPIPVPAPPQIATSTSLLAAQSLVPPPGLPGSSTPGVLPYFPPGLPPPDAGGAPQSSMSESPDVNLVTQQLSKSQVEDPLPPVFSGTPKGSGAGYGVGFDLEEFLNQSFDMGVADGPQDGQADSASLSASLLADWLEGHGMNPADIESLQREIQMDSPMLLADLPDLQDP
structure (smiles),measurement,setting,value
O=c1ccn([C@@H]2O[C@H](CO)[C@@H](O)[C@H]2O)c(=O)[nH]1,red/green cell ratio (normalised),[1],0.9 (inactive)
same,normalised cell number,[1]; [26],1
same,normalised cell number,[1]; [27],0.9
same,outcome,[2],inactive
same,outcome,[3],inactive
same,outcome,[4],inactive
same,outcome,[5],inactive
same,outcome,[6],inactive
same,outcome,[7],inactive
same,outcome,[8],inactive
CC[C@@]1(O)C(=O)OCc2c1cc1n(c2=O)Cc2cc3cc(O)ccc3nc2-1,red/green cell ratio (normalised),[1],0.94 (inactive)
same,normalised cell number,[1]; [26],0.31
same,normalised cell number,[1]; [27],0.29
same,AC50,[2],16.6 nM (active)
same,AC50,[3],1870 nM (active)
same,AC50,[4],83.3 nM (active)
same,AC50,[5],66.1 nM (active)
same,AC50,[6],148 nM (active)
same,outcome,[7],inactive
same,fold fluorescence,[9],7.95 [at 137.2 µM] (inactive)
same,luciferase signal,[10],44 AU (inactive)
same,inhibition,"[11]; at 0.5 µM, stronger effect = higher value",25.9% (inactive) and 5.42% (inactive)
same,inhibition,"[11]; measured here: combination with BGB IC20, at 0.005 µM",4.22% and -3.99%
same,inhibition,"[11]; measured here: combination with BGB IC40, at 0.005 µM",-42.5% and -15.9%
same,inhibition,[11]; [28],-16% and -4.31%
same,inhibition,"[11]; measured here: combination with cisplatin, at 0.5 µM, stronger effect = higher value",62.8% and 48.1%
same,inhibition,"[11]; measured here: combination with cisplatin, at 5 µM, stronger effect = higher value",89.7% and 78.7%
same,inhibition,"[12]; BGB combo, at 5 µM",98.1% and 98.5%
same,inhibition,[12]; at 0.5 µM,78.7% (inactive) and 83.5% (active)
same,inhibition,"[12]; cisplatin combo, at 5 µM",96.5% and 98%
same,inhibition,[12]; [29],82.7% and 84.4%
same,inhibition,[12]; [30],71% and 81.1%
same,inhibition,"[12]; single agent, at 5 µM",96.6% and 97.8%
same,inhibition,"[13]; BGB IC20 combo, at 0.005 µM",23.2% and 34.7%
same,inhibition,"[13]; BGB IC40 combo, at 0.005 µM",40.1% and 53.7%
same,inhibition,"[13]; BGB IC40 combo, at 0.05 µM",93.9%
same,inhibition,[13]; at 0.5 µM,-30.2% (inactive) and -10.4% (inactive)
same,inhibition,"[13]; cisplatin combo, at 0.05 µM",93.6% and 93.9%
same,inhibition,"[13]; cisplatin combo, at 0.5 µM",-46.6% and -4.75%
same,inhibition,"[13]; cisplatin combo, at 5 µM",-24.4% and 16.7%
same,inhibition,"[13]; measured here: 5 uM single agent, at 5 µM",-21.1% and 2.06%
same,inhibition,[14]; at 0.5 µM,67.2% (inactive) and 79% (inactive)
same,inhibition,[14]; [28],-33.9% and 7.21%
same,inhibition,[14]; [31],83.2% and 73.4%
same,inhibition,[14]; [32],84.4% and 82.5%
same,inhibition,[15]; at 0.5 µM,99% (active) and 98.8% (active)
same,inhibition,"[15]; measured here: with BGB IC20, at 0.5 µM",97.9% and 98.3%
same,inhibition,"[15]; measured here: with BGB IC20, at 5 µM",98.2% and 98.3%
same,inhibition,"[15]; measured here: with cisplatin IC20, at 0.5 µM",99.3% and 98.9%
same,inhibition,"[15]; measured here: with cisplatin IC20, at 5 µM",99.6% and 99.7%
same,inhibition,"[15]; single agent, at 5 µM",99.5% and 99.7%
same,inhibition,[16]; at 0.5 µM,58.1% (inactive) and 64.8% (inactive)
same,inhibition,"[16]; measured here: combination with BGB at IC20, at 0.5 µM",81.9% and 74.5%
same,inhibition,"[16]; measured here: combination with cisplatin at IC20, at 0.5 µM",44.1% and 55.5%
same,inhibition,[17]; at 0.5 µM,99.4% (active) and 99.3% (active)
same,inhibition,"[17]; measured here: combo with BGB at IC20, at 0.5 µM",99.4%
same,inhibition,"[17]; measured here: combo with cisplatin at IC20, at 0.5 µM",99.4% and 99.2%
same,inhibition,[18]; at 0.5 µM,90.1% (active) and 89.5% (active)
same,inhibition,"[18]; measured here: inhibition with BGB combination, at 0.05 µM",17.9% and 40%
same,inhibition,"[18]; measured here: inhibition with cisplatin combination, at 0.05 µM",28.7% and 40.8%
same,inhibition,[19]; at 0.5 µM,21.3% (inactive) and 29.5% (inactive)
same,inhibition,[19]; [31],63.4% and 65.4%
same,inhibition,[19]; [32],76.4% and 77.8%
same,inhibition,[20]; at 0.5 µM,69.5% (inactive) and 70% (inactive)
same,inhibition,"[20]; measured here: BGB combination, at 0.5 µM",63.8% and 64.7%
same,inhibition,"[20]; measured here: BGB combination, at 5 µM",63.6% and 74.3%
same,inhibition,"[20]; measured here: cisplatin combination, at 0.5 µM",71.5% and 68.7%
same,inhibition,"[20]; measured here: cisplatin combination, at 5 µM",80.4% and 83.5%
same,inhibition,"[21]; BGB combination, concentration series, at 5 µM",96.9% and 98%
same,inhibition,[21]; at 0.5 µM,97.1% (active) and 97.8% (active)
same,inhibition,"[21]; cisplatin combination, concentration series, at 5 µM",99.8% and 104%
same,inhibition,[22]; at 0.5 µM,84.1% (active) and 83.3% (active)
same,inhibition,"[22]; measured here: combo with BGB IC20, at 0.5 µM",91.6% and 86.1%
same,inhibition,"[22]; measured here: combo with cisplatin IC20, at 0.5 µM",76% and 80.4%
same,inhibition,[23]; at 0.5 µM,13.5% (inactive) and 7.41% (inactive)
same,inhibition,"[23]; cisplatin combination, at 0.5 µM",46.9% and 55.3%
same,inhibition,"[23]; cisplatin combination, at 5 µM",28% and 7.98%
same,inhibition,"[23]; measured here: BGB IC40 combination 0.05 uM, at 0.05 µM",-21.8% and -8.97%
same,inhibition,"[23]; single agent, at 5 µM",42.3% and 44.7%
same,inhibition,[24]; at 0.5 µM,36.1% (inactive) and 38.1% (inactive)
same,inhibition,"[24]; cisplatin combo, at 5 µM",72.4% and 72.1%
same,inhibition,"[24]; measured here: BGB IC40 combination, at 0.05 µM",-15.2% and -13.6%
same,inhibition,[24]; [31],47.7% and 55.8%
same,inhibition,"[24]; single agent, at 5 µM",59.8% and 73%
same,inhibition,[25]; at 0.5 µM,81.7% (active) and 82.4% (active)
same,inhibition,[25]; [29],95.3% and 93.8%
same,inhibition,[25]; [30],74.8% and 76.7%
same,inhibition,"[25]; single agent, at 0.05 µM",4.98% and 48.5%
same,inhibition,"[25]; single agent, at 5 µM",99.8% and 99.9%
